About 1,800 (2.5%) of roughly 71,000 compounds were called active. Inconclusive results (about 26%) are left out. This is one part of a sample in which actives are shown more often than they occur. Unmarked numbers belong to inactive results. Calls follow the shape of the dose curve; as a rule, active = well fitted activation curve with a large enough effect in the signal ratio, with a control signal flat (not every such curve was filed as active); inconclusive = small, poorly fitted or top-dose-only effect, or effect the other way, or a change in a side signal; inactive = flat fitted curve, though single readings scatter; the % refers to the signal ratio.
test: Cell signaling CRE-BLA (Fsk stim); conditions: CHO CRE-bla reporter (cAMP response element driving beta-lactamase), forskolin EC10, beta-lactamase ratio; series mostly up to 38.2 µM; activity change, negative = inhibition: at the top concentration; as to activity change, negative = inhibition: % of control where 0% means no effect
Description: NIH Molecular Libraries Screening Centers Network [MLSCN]
NIH Chemical Genomics Center [NCGC]
Assay Provider: Marshall W. Nirenberg, U.S. National heart lung & blood institute
Memories persist for different lengths of time, from seconds or minutes to a lifetime. There are two kinds of memory: short-term memory (STM) and long-term memory (LTM). STM lasts for minutes to hours, which maybe mediated by modifications of molecules involved in synaptic functions. LTM lasts for days or longer, and may be due to the formation of new synapses or restructuring of existing synapses. LTM, but not STM, requires gene transcription and synthesis of proteins. CREB (cyclic-AMP Responsive Element Binding Protein) is one of the candidates plays an important role for enhancement of some types of LTM. CREB, a family of transcription factors, regulates the transcription of genes containing cAMP Responsive Elements (CRE). CRE is a nucleotide sequence often found in the promoter regions of genes that are binding sites for CREB.
Using a beta-lactamase reporter-gene under control of cAMP responsive element, a cell-based assay [CellSensor(TM) CRE-bla CHO developed by Invitrogen Corp.] was used to measure forskolin-induced signaling. Library compounds were measured for their ability to modulate positively or negatively the action of EC10 NKH 477, a water soluble forskolin, on reporter gene activity. Compounds were screened in a titration series in 1536-well format. Positive and negative modulators were identified based on the AC50 values derived from the screening data.
NCGC Assay Protocol Summary
2000 cells/5uL in Opti-MEM medium containing 0.5% dialyzed FBS, 0.1 mM NEAA, 1 mM sodium pyruvate and 10 mM HEPES was dispensed into 1536-well plates and cells were cultured at 37 degrees Celsius overnight. […] And then the plates were incubated at 37 degrees Celsius for 3 hours. 1 uL of CCF4-dye mixture was added to each well. After incubated at room temperature for 2 hours the plates were measured on an EnVision plate reader at Excitation 405nm, Emission1=460nm and Emission 2=530nm. The %Activity was determined from the ratio of 460nm/530nm.
Keywords: NIH Roadmap, MLSCN, MLSMR, qHTS, NCGC, CRE, beta-lactamase reporter-gene assay.
Potency is read from the fitted curve at half-maximal effect.

Compound	activity change, negative = inhibition	Potency
Cc1ccc2nc(-c3ccccc3)cc(C(=O)O)c2c1	-5.73%	
COC(=O)c1sc(NC(=O)c2csc3c2CCCC3)nc1C	18.1%	
CC/C(=N\O)C(C)(C)/[N+]([O-])=C/c1ccc(Br)cc1	-3.39%	
COc1cccc(Cn2c(=O)c(CCc3ccccc3)nc3cnc(N(C)C)nc32)c1		6.31 µM (active)
COc1cccc(Cn2c(=O)c(-c3ccccc3)nc3cnc(OC)nc32)c1		10 µM (active)
O=C(C1CCN(CC2CCCCC2)CC1)N1CCCC1	-0.979%	
Nc1nc(SCCOc2ccccc2)n[nH]1	-4.62%	
COc1ccccc1Nc1ncnc2c1oc1ccccc12	31.9%	
O=C(Cl)c1ccc([N+](=O)[O-])cc1	-11.7%	
O=C(Cl)c1ccccc1[N+](=O)[O-]	-8.49%	
O=C(O)CN(Cc1ccco1)S(=O)(=O)c1ccccc1	2.24%	
Cc1nc2cnc(N3CCN(C)CC3)nc2n(CCC#N)c1=O	14.5%	
COc1ccc(S(=O)(=O)N2CCC(C(=O)N3CCOCC3)CC2)cc1OC	0.418%	
CCn1c(SCC(=O)Nc2cc(C)c(Cl)cc2OC)nnc1-c1ccco1		12.6 µM (active)
CCCn1c(=NC(C)=O)c(C(=O)OCC)cc2c(=O)n3ccccc3nc21		10 µM (active)
COc1ccc(-n2c(C)nc3c(cnn3-c3ccccc3)c2=O)cc1	26.1%	
CC(=O)Nc1ccc(S(=O)(=O)N2CCSCC2)cc1	-0.365%	
COCC(C)n1c(SCc2ccc(C(=O)OC)o2)nc2ccccc2c1=O (stereo unspecified)		10 µM (active)
C=CCn1c(SCC(=O)Nc2nc3ccccc3s2)nnc1-c1ccccc1O	-22.9%	

Compound	activity change, negative = inhibition	Potency
Cc1cccn2c(=O)c3cc(C#N)c(=O)n(CCCN4CCOCC4)c3nc12		10 µM (active)
COc1cc(-c2nc(-c3ccncc3)no2)cc(OC)c1OC	28%	
CC(=O)CC(C)C	-1.03%	
CCSC1(SCC)N=C(N)C2(C#N)C(c3ccccc3)NC(C)=CC12C#N (stereo unspecified)	-14.9%	
N=c1c2c3c(sc2ncn1N)CCCCC3	-0.591%	
O=C(C(Cc1ccccc1)n1cccc1)N1CCN(C2CCCCC2)CC1 (stereo unspecified)		inactive
COc1ccc(N)c(C)c1	-2.22%	
CCCc1nc(SCC(=O)Nc2ccccc2OC)c2c(=O)n(C)c(=O)n(C)c2n1		2.51 µM (active)
O=C(Cn1cnc2c(cnn2-c2ccc(F)cc2)c1=O)NCCc1ccccc1	-4.15%	
CCc1c(C)nc2cc(-c3cccs3)[nH]n2c1=O	8.85%	
O=C(OCCO)c1cc(Cl)c(C(=O)OCCO)cc1Cl	1.61%	
O=C(CCSc1ccccc1)NCCSc1ccccn1	1.51%	
Oc1ccc2nc(Cc3ccccc3)[nH]c2c1	-6.98%	
CCCCn1c(CCCNC(=O)CC)nc2ccccc21		inactive
OC(CCl)CCl	1.13%	
CC1OC2C(OC1C)N(S(C)(=O)=O)CCN2S(C)(=O)=O (stereo unspecified)	-1.57%	
COC(=O)[C@@]1(Cc2ccc(OC)cc2)[C@H]2c3cc(C(=O)N4CCCC4)n(Cc4ccc(C(F)(F)F)nc4)c3C[C@H]2CN1C(=O)c1ccccc1	-23.5%	
Cn1nc(-c2ccc(N3CCOCC3)c(NC(=O)c3ccccc3)c2)c2ccccc2c1=O		7.94 µM (active)
COc1cc(OC)c(NC(=O)c2ccc(Br)o2)cc1Cl	19.3% [at 7.6 µM]	

Compound	activity change, negative = inhibition	Potency
COCC(C)N=CC1=C(O)CC(C)(C)CC1=O (stereo unspecified)	4.27%	
CCCC(NC(=O)c1ccccc1)c1nc2ccccc2n1Cc1ccc(C(=O)OC)o1 (stereo unspecified)	10.7%	
CCOC(=O)c1ccc(-n2c(C)nc3c(cnn3-c3ccccc3C)c2=O)cc1	4.93%	
CC(C)(C)OC(=O)c1c(N)n(CCCN2CCCC2=O)c2nc3ccccc3nc12		10 µM (active)
C#CCCCCCCCCCCCCCCCC(=O)O	-5.11%	
CC(=O)Nc1ccc(S(=O)(=O)Nc2ccc(N3CCOCC3)c(F)c2)cc1	-0.86%	
CCOC(=O)c1c(NC(=O)c2cccs2)sc(C)c1C		2.51 µM (active)
C=CCOC(=O)COCCC(C)C	-7.88%	
CCCC(Cl)CCCC(Cl)CCC(Cl)CCC(Cl)CCC(Cl)CCCC(Cl)CCC (stereo unspecified)	-10.8%	
CC(=O)N1CCC(C(=O)Nc2nc(-c3ccccc3)ns2)CC1		10 µM (active)
CCCCCCN(C(=O)CCCCCN1C(=O)NC(c2ccc(C(F)(F)F)cc2)C(C(=O)OCc2ccccc2)=C1C)C(C(=O)NCCCC)c1ccc(OCC(=O)OC)c(C(=O)OC)c1 (stereo unspecified)	19%	
Cn1c(=O)c2c(nc(SCC(=O)Nc3ccccc3N3CCCCC3)n2C)n(C)c1=O	12.6%	
COC(=O)[C@@]1(C)C=C[C@@H](Cc2ccccc2)N1C(C)=O	-7.17%	
CCc1nc(N2CCN(c3nc(C)cc(C)n3)CC2)c2oc3ccccc3c2n1	-1.26%	
CCCC[C@@H]1C[C@H]1C(NC(=O)c1ccc(-c2ccccc2)cc1)c1ccc(-c2ccccc2)cc1 (stereo partly specified)	2.34%	
NS(=O)(=O)c1ccc(NS(=O)(=O)/C=C/c2ccccc2)cc1	-1.2%	
C[C@]1(C(=O)NCCc2c[nH]c3ccccc23)C=C[C@@H](Cc2ccccc2)N1C(=O)c1ccccc1	-22%	
COc1ccc(C(=O)NCc2cn3ccccc3n2)cc1	-8.76%	

Reference: PubChem BioAssay AID662 (National Center for Advancing Translational Sciences (NCATS), 2007)
